Assay results taken from PubChem BioAssay (EPA / NIEHS).
Results filed as inconclusive are left out. The source made the active and inactive calls. How the source made its calls: active means hit-call score of the fitted dose curve at least 0.9, where 1 is the maximum; inconclusive means response in the unintended direction; inactive means score below 0.9.

Key:
[1] = target: cAMP-dependent protein kinase catalytic subunit alpha (Homo sapiens) (UniProt P17612); experiment: NVS_ENZ_hPKA: NovaScreen (NVS) Enzymatic Assay for human Protein Kinase A (PKA) (AID 2283192)
How it was run: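 Cell-free kinase activity read by fluorescence after mobility-shift separation of substrate and product, 1 h post-dosing. Single-concentration duplicate screen (25 uM) preceded singleton concentration series (top 50 uM); loss of signal versus DMSO.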

[2] = target: human Phosphodiesterase 10 (PDE10), PDE10A (gene 10846) (UniProt Q9Y233); experiment: NVS_ENZ_hPDE10: NovaScreen (NVS) Enzymatic Assay for human Phosphodiesterase 10 (PDE10) (AID 2283195)
human Phosphodiesterase 10 (PDE10), PDE10A (gene 10846), sequence (Q9Y233 whole entry, looked up): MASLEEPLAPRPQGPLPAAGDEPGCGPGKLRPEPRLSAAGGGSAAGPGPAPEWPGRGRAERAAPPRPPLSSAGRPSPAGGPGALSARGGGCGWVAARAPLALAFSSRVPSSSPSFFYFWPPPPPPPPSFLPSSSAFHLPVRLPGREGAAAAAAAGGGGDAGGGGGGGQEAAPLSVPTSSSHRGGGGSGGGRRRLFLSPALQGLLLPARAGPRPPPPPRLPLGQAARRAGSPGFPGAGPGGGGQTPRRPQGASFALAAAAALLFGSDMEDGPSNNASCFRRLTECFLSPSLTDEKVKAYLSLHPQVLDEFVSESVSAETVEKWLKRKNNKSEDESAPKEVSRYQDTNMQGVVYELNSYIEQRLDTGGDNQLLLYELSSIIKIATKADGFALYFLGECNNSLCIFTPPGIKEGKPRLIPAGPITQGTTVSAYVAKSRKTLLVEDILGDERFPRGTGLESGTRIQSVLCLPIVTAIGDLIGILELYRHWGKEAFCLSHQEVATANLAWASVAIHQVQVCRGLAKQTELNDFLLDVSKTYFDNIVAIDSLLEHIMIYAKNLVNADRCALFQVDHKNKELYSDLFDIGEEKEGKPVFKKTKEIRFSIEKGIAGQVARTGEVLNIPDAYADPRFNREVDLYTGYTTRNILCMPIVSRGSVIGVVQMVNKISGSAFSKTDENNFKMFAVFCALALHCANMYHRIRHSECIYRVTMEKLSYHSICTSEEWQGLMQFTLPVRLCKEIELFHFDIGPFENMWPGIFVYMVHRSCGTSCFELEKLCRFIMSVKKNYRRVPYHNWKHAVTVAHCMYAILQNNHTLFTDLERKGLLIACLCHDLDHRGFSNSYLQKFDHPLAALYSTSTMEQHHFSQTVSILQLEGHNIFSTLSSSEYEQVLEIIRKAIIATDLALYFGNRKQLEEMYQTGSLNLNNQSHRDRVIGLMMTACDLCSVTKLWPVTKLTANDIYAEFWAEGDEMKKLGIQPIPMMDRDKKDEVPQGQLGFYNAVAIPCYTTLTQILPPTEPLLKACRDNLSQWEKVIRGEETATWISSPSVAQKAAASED
How it was run: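 Fluorescence readout after mobility-shift separation of substrate and product, 1 h reaction with recombinant human enzyme. Single-concentration duplicates at 25 uM, then concentration-response up to 50 uM for chemicals reaching threshold; DMSO baseline.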

| SMILES | outcome [1] | outcome [2] |
| --- | --- | --- |
| S=C1NCCN1 | inactive |  |
| Nc1c(Cl)cc([N+](=O)[O-])cc1Cl | inactive |  |
| CN(C)[C@@H]1C(=O)C(C(N)=O)=C(O)[C@@]2(O)C(=O)C3=C(O)c4c(O)cccc4[C@@](C)(O)[C@H]3[C@H](O)[C@@H]12 |  | inactive |
